The values that follow come from PubChem BioAssay.

In general, inhibition refers to the drop in the measured response relative to a control, in per cent.

For experiment [1], the system named is TLR4-MyD88 interaction (human), BLA complementation. Kind of experiment: disruptors of TLR4 binding to MyD88 – cell-based, HeLa CL3-4, BLA complementation, FRET ratio, confirmation (AID 941).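 Also: plate controls were DMSO only for no effect and clavulanic acid blocking BLA at full dose for full effect.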 The note with it: CCF4 FRET ratio, at 8.4 µM, stronger effect = higher value.
Experiment [2] is described as follows: BLA reporter interference in HeLa cells – cell-based, full-length BLA, CCF4 FRET ratio, artefact control for TLR4-MyD88 binding inhibitor project, confirmation (AID 1237;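 active = mean inhibition over three repeats above about 26% taken from the earlier screen, limit read from the data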;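 also: HeLa cells stably expressing beta-lactamase reporter as counterscreen for TLR4-MyD88 inhibitors; 0% = DMSO and 100% = clavulanic acid full inhibition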). The note with it: at 8.4 µM, stronger effect = higher value.
In experiment [3] the target is Toll-like receptor 9 (Homo sapiens) (UniProt Q9NR96). Kind of experiment: disruptors of TLR9 binding to MyD88 – cell-based, CHO, BLA complementation, fluorescence, triplicate, confirmation (AID 540250;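 active = mean inhibition across three repeats above about 21% taken from the earlier screen, limit read from the data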;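 also: blue over green emission ratio reports constitutive TLR9 MyD88 association via BLA complementation; 0% = DMSO vehicle wells and 100% = clavulanate BLA inhibitor wells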). The note with it: CCF4 FRET ratio, at 4.98 µM, stronger effect = higher value.
The nature of experiment [4]: BLA reporter readout interference – cell-based, fluorescence, artefact control for TLR9-MyD88 binding inhibitor project (AID 540251;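 active = mean inhibition above a 50% cutoff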;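 also: counterscreen of TLR9-MyD88 hits on CMV-driven BLA in CHO-K1 cells; 0% = DMSO alone and 100% = clavulanate blocking BLA; higher means less blue over green ratio so more BLA blockade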). Conditions: CHO-BLA cells, CCF4 FRET ratio, at 4.98 µM, stronger effect = higher value.
Experiment [5] is described as follows: CHO cell viability loss – luminescence, single concentration, cytotoxicity control for TLR9-MyD88 binding inhibitor project (AID 588336; in the data active = inhibition above about 11%). Conditions: TLR9-MyD88 CHO cells cytotoxicity, at 4.98 µM, stronger effect = higher value.
Experiment [6] deals with Receptor-interacting serine/threonine-protein kinase 2 (Homo sapiens) (UniProt O43353). The experiment can be described thus: inhibitors of RIPK2 association with NOD2 – fluorescence, CHO cells, BLA complementation, triplicate, confirmation (AID 624370;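 active = mean inhibition across replicates above a set limit taken from the earlier primary screen, cut at about 21% in these data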;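 also: 0% = DMSO-only wells and the high end = clavulanate BLA-blocked wells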). Conditions: CCF4 FRET, at 4.98 µM, stronger effect = higher value.
Chain of Receptor-interacting serine/threonine-protein kinase 2 (Homo sapiens) (O43353 whole entry, looked up): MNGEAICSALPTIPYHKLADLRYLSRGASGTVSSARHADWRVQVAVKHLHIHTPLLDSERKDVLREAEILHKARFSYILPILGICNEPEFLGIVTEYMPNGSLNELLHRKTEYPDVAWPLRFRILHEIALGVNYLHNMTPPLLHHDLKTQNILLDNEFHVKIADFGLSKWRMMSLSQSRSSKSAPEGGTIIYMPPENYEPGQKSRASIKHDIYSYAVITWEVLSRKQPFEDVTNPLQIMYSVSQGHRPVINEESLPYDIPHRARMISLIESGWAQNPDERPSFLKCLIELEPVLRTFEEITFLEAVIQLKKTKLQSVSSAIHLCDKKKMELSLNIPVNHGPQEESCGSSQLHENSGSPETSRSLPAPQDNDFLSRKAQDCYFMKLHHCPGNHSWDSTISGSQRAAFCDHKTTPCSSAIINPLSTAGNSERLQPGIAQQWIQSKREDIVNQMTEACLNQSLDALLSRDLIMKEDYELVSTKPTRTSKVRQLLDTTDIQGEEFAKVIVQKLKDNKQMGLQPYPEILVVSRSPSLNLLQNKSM
Experiment [7] can be described thus: BLA reporter readout interference – cell-based, CHO-K1 CMV-bla, CCF4 FRET, fluorescence, artefact control for NOD2-RIPK2 interaction inhibitor project, confirmation (AID 624371;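 active = mean inhibition above the low-control mean inhibition plus three low-control SD, cut at about 11% in these data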;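 also: 0% = DMSO only wells and 100% = clavulanate high control wells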). Conditions: CCF4 FRET ratio, counterscreen, at 4.98 µM, stronger effect = higher value. A general note: The purpose of a counterscreen is to sort out artefacts and off-target activity.
Experiment [8] has as its target Peroxisome proliferator-activated receptor gamma (Homo sapiens) (UniProt P37231). The experiment can be described thus: retested PPARg-SRC-2 recruitment enhancers – biochemical, HTS, confirmation (AID 1297; in the data active = activation above about 22%;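 also: 0% = vehicle alone and 100% = reference agonist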). The note with it: biochemical SRC-2 recruitment by PPARgamma; at 8 µM; stronger effect = higher value.
The target is the same in experiment [9]. The experiment can be described thus: retest of SRC-1 recruitment enhancers for PPARgamma – biochemical, confirmation (AID 1300; in the data active = activation above about 20%;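 also: 0% = vehicle wells and 100% = reference agonist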). Conditions: PPARgamma–SRC-1 coactivator recruitment biochemical assay; at 8 µM; stronger effect = higher value.
Experiment [10] deals with Peroxisome proliferator-activated receptor gamma (Homo sapiens) + Nuclear receptor coactivator 3 (Homo sapiens) (UniProt P37231+Q9Y6Q9). The experiment can be described thus: agonists promoting SRC-3 binding to PPARgamma – biochemical, confirmation (AID 1301; in the data active = activation above about 24%;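 also: 0% = vehicle wells and 100% = reference agonist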). Conditions: biochemical PPARgamma-SRC-3 coactivator recruitment, agonist mode; at 8 µM; stronger effect = higher value.
Experiment [11] is described as follows: potentiators of IFN-gamma STAT1 reporter activity – cell-based, HTS, luciferase reporter, confirmation (AID 1262;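 active = activation above a set limit carried over from the earlier primary STAT1 screen, cut at about 140% in these data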;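 also: simple ratio to median IFN-gamma plus DMSO wells so 0% means no light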). Conditions: NIH 3T3 STAT1-luciferase reporter, IFN-gamma potentiation, luminescence; at 5.7 µM; stronger effect = higher value; 100% = IFN-gamma EC80 alone, no compound. A general note: A reporter such as luciferase makes a cellular process visible.
Experiment [12] can be described thus: enhancement of NF-kB transcriptional signalling – cell-based, HEK293T, luciferase luminescence, TNF-alpha, counter-screen for STAT1 activator project (AID 1306;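 active = activation above the mean of solvent-only control wells plus 3 SD, set per campaign, cut at about 130% in these data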;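 also: TNF-alpha given at a submaximal dose yielding about 80% of full reporter signal; values are well signal over median control so 100% means no change and 0% no light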). The note with it: HEK293T NF-kB luciferase reporter, TNF-alpha stimulated, at 5.7 µM, stronger effect = higher value, 100% = TNF-alpha with vehicle only.
Experiment [13] deals with Signal transducer and activator of transcription 3 (Homo sapiens) (UniProt P40763). Kind of experiment: enhancers of IL-6 STAT3 transcription – U3A cells, luciferase, luminescence, counter-screen for STAT1 activator project, confirmation (AID 1316;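 active = activation above the solvent-only control well mean plus 3 SD, set per plate batch, cut at about 110% in these data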;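 also: 0% = no luminescence and 100% = median IL-6 plus DMSO wells; higher means more STAT3 reporter activation so hits are non-selective activators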). Conditions: U3A cells STAT3-luciferase reporter, IL-6, luminescence; at 5.7 µM; stronger effect = higher value; 100 = IL-6 alone, no compound effect; cells lack STAT1.

Experiment [14] in a line: blockers of IL-6 STAT3 signaling – U3A cells, luciferase, luminescence, confirmation (AID 1265;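 active = inhibition above the hit cutoff computed for the primary STAT3 screen, cut at about 44% in these data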;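 also: 0% = IL-6 plus DMSO and 100% = IL-6 plus nifuroxazide control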). The note with it: IL-6 STAT3 luciferase reporter, at 5.7 µM, stronger effect = higher value, cell line lacks STAT1.
Experiment [15] is described as follows: inhibition of TNF-alpha-driven NF-kB transcription – cell-based, HEK293T, luciferase, TNF-alpha stimulus, counter-screen for STAT3 inhibitor project, confirmation (AID 1308;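 active = inhibition above the mean of solvent-only control wells plus 3 SD, cutoff set per campaign, cut at about 13% in these data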;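 also: 0% = TNF-alpha with DMSO and 100% = TNF-alpha with MG high control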). Conditions: HEK293T NF-kB luciferase reporter, TNF-alpha induced; at 5.7 µM; stronger effect = higher value.
Experiment [16] in a line: inhibition of STAT1-driven transcription – cell-based, NIH 3T3, luciferase luminescence, IFN-gamma, counter-screen for STAT3 inhibitor project, confirmation (AID 1317;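 active = inhibition above the mean plus 3 SD of solvent-only control wells, limit set per screening run, cut at about 16% in these data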;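 also: 0% = DMSO with IFN-gamma and 100% = nifuroxazide control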). Conditions: NIH 3T3 STAT1-luciferase reporter, IFN-gamma induced, at 5.7 µM, stronger effect = higher value.
The nature of experiment [17]: suppression of KLF5 promoter-driven luciferase – DLD-1 cells, luminescence, confirmation (AID 1834;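 active = inhibition above a set limit taken from the earlier primary screen, cut at about 63% in these data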;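 also: 0% = DMSO wells and 100% = LY294002 at 200 µM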). The note with it: DLD-1 KLF5 promoter firefly luciferase reporter, at 4 µM, stronger effect = higher value.
The nature of experiment [18]: IEC-6 intestinal cell killing – luminescence, triplicate, cytotoxicity control for KLF5 inhibitor project (AID 1905; in the data active = inhibition above about 23%;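 also: cells exposed to compounds for 48 hours before viability read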). Conditions: IEC-6 rat intestinal cells, viability luminescence; at 4 µM; stronger effect = higher value.
Experiment [19] deals with Nuclear receptor coactivator 3 (Homo sapiens) (UniProt Q9Y6Q9). The experiment can be described thus: NCOA3 GAL4-fusion reporter inhibition – cell-based, luminescence, quadruplicate, confirmation (AID 588792;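 active = mean inhibition over 43.08%, the solvent-only control mean plus 3 SD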;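 also: 0% = DMSO treated cells and 100% = gossypol at 36 µM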). Conditions: HEK293 GAL4-SRC3 luciferase reporter, at 3.6 µM, stronger effect = higher value.
In experiment [20] the test system is transactivating tegument protein VP16 (Human herpesvirus 1), Gal4-VP16 luciferase reporter. Kind of experiment: repression of VP16-driven luciferase reporter – cell-based, luminescence, high throughput, counter-screen for SRC3 inhibitor project (AID 588794; in the data active = inhibition above about 30%). The note with it: mammalian cells, at 3.6 µM, stronger effect = higher value.
Experiment [21] addresses Nuclear receptor coactivator 1 (Homo sapiens) (UniProt Q15788). Kind of experiment: NCOA1 GAL4-fusion reporter inhibition – cell-based, luminescence, quadruplicate, confirmation (AID 588820;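 active = mean inhibition above 46.68%, the untreated control wells mean plus 3 SD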;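 also: 0% = DMSO wells and 100% = gossypol 36 µM treated wells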). Conditions: HEK293 GAL4-SRC1 luciferase reporter, at 3.6 µM, stronger effect = higher value.
Experiment [22] is described as follows: repression of VP16-driven luciferase reporter – cell-based, luminescence, high throughput, counter-screen for SRC1 inhibitor project (AID 588824; in the data active = inhibition above about 25%). Conditions: cell-based VP16 transactivation luciferase luminescence; at 3.6 µM; stronger effect = higher value.
Experiment [23] addresses Photoreceptor-specific nuclear receptor (Homo sapiens) (UniProt Q9Y5X4). Kind of experiment: retest of NR2E3-NCOR disrupting agonists – cell-based, luminescence, CHO-S two-hybrid, confirmation (AID 624378;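 active = average inhibition above a cutoff equal to the mean inhibition of all tested compounds plus one SD, cut at about 70% in these data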;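 also: 0% = DMSO in NR2E3 cells and 100% = DMSO in cells lacking NR2E3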). The note with it: CHO-S mammalian two-hybrid NR2E3-NCOR, luciferase luminescence; at 3.98 µM; stronger effect = higher value.
The nature of experiment [24]: nonselective effects on VP16 transactivation – cell-based, luminescence, CHO-S, high throughput, counter-screen for NR2E3 agonist project, confirmation (AID 624379;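 active = mean inhibition above a cutoff equal to the average over all tested compounds plus one standard deviation, cut at about 70% in these data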;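 also: 0% = DMSO with VP16-transfected cells and 100% = DMSO with cells lacking VP16; higher means less reporter light so more repression of VP16 activity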). The note with it: CHO-S GAL4-VP16 luciferase reporter, at 3.98 µM, stronger effect = higher value.
Experiment [25] in a line: StAR promoter reporter inhibitors, counter-screen for LRH-1 inverse agonist project, cell-based, luminescence, high throughput (AID 651611; in the data active = inhibition above about 28%). The note with it: StAR promoter luciferase reporter counterscreen, at 3.6 µM, stronger effect = higher value.
The target of experiment [26] is Nuclear receptor subfamily 5 group A member 2 (Homo sapiens) (UniProt O00482). The experiment can be described thus: NR5A2 activity suppression in reporter cells – cell-based, luminescence, confirmation (AID 651613; in the data active = inhibition above about 42%;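 also: HEK293T cells co-transfected with LRH-1 and StAR promoter luciferase reporter; 0% = vehicle wells and 100% = parental cells lacking receptor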). The note with it: cell-based LRH-1 luciferase reporter, inverse agonism; at 3.6 µM; stronger effect = higher value.
Chain of Nuclear receptor subfamily 5 group A member 2 (Homo sapiens) (O00482 whole entry, looked up): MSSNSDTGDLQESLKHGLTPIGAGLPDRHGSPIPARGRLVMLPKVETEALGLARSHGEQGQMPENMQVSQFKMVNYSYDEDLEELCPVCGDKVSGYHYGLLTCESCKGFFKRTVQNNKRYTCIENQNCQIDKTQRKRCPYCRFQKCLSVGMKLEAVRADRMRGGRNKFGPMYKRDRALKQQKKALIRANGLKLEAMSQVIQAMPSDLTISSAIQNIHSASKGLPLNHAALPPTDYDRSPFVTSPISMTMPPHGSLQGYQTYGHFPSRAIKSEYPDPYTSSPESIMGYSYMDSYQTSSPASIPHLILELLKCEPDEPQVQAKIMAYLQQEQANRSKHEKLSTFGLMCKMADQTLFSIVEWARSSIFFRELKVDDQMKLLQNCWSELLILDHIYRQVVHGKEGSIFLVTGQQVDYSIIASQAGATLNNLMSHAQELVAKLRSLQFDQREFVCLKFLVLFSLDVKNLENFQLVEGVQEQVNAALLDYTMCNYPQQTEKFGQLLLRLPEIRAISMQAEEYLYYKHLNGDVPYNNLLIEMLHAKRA
The target of experiment [27] is Steroidogenic factor 1 (Homo sapiens) (UniProt Q13285). The experiment can be described thus: inverse agonism at SF1 nuclear receptor – cell-based, luminescence, high throughput, counter-screen for LRH-1 inverse agonist project (AID 651614; in the data active = inhibition above about 44%;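 also: cells cotransfected with StAR promoter reporter and SF1 expression vector; 0% = vehicle on cells with receptor and 100% = vehicle on cells lacking receptor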). Conditions: cell-based SF1 luciferase reporter, at 3.6 µM, stronger effect = higher value.
Chain of Steroidogenic factor 1 (Homo sapiens) (Q13285 whole entry, looked up, the tested form may be a part): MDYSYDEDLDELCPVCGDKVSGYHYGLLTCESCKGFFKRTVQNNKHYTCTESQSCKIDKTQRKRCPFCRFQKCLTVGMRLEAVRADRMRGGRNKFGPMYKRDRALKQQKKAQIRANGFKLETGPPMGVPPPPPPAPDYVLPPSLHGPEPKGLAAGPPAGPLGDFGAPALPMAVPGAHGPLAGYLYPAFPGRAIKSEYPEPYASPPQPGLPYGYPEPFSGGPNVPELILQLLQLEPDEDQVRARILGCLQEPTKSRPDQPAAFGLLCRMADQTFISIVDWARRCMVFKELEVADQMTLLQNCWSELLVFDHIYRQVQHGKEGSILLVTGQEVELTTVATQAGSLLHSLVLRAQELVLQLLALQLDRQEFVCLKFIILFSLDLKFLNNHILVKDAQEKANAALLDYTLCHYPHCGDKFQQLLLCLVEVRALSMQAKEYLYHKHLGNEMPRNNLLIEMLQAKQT
Experiment [28] can be described thus: compounds suppressing VP16-driven luciferase signal – cell-based, luminescence, high throughput, counter-screen for LRH-1 inverse agonist project (AID 651615; in the data active = inhibition above about 33%). Conditions: Gal4-VP16 luciferase reporter cells, at 3.6 µM, stronger effect = higher value.
Experiment [29] in a line: VP16-driven transactivation reporter suppression – cell-based, luminescence, HEK293, counter-screen for COUP-TFII antagonist project (AID 687007; in the data active = inhibition above about 13%). The note with it: HEK293 Gal4-VP16 luciferase reporter, at 8.5 µM, stronger effect = higher value.
Experiment [30] concerns the target COUP transcription factor 2 (Homo sapiens) (UniProt P24468). The experiment can be described thus: retest of COUP-TFII reporter suppressors – cell-based, luciferase reporter, HEK293, triplicate, confirmation (AID 687008;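 active = mean inhibition over three repeats above a set limit taken from the earlier primary screen, cut at about 38% in these data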;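 also: 100% = cells given the luciferase reporter alone without the COUP-TF2 vector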). Conditions: HEK293 NGFI-A luciferase reporter, luminescence; at 8.5 µM; stronger effect = higher value.

The structures appear in SMILES notation. Values without a mark were called inactive. The list shows a part of the results. Active and inactive are the calls of the source.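 The calls were made as follows, unless noted: active = mean inhibition across three repeat runs above about 25% carried over from the earlier screen (limit read from the data); inactive = the rest.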

Chain of Peroxisome proliferator-activated receptor gamma (Homo sapiens) (P37231 whole entry, looked up): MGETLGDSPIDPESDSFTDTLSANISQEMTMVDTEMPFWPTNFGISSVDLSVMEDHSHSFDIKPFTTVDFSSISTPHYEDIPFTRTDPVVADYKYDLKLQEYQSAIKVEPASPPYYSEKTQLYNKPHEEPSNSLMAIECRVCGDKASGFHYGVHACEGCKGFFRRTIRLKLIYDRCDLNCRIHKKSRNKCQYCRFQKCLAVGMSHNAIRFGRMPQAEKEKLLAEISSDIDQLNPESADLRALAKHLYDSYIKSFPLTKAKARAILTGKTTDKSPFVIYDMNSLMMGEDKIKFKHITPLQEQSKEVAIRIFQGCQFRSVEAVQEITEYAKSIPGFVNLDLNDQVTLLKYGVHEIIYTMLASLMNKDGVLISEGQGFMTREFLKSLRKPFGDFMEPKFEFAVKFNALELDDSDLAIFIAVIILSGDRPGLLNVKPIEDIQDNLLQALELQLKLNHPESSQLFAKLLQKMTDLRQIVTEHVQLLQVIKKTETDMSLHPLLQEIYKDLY
Chain of Nuclear receptor coactivator 1 (Homo sapiens) (Q15788 whole entry, looked up, the tested form may be a part): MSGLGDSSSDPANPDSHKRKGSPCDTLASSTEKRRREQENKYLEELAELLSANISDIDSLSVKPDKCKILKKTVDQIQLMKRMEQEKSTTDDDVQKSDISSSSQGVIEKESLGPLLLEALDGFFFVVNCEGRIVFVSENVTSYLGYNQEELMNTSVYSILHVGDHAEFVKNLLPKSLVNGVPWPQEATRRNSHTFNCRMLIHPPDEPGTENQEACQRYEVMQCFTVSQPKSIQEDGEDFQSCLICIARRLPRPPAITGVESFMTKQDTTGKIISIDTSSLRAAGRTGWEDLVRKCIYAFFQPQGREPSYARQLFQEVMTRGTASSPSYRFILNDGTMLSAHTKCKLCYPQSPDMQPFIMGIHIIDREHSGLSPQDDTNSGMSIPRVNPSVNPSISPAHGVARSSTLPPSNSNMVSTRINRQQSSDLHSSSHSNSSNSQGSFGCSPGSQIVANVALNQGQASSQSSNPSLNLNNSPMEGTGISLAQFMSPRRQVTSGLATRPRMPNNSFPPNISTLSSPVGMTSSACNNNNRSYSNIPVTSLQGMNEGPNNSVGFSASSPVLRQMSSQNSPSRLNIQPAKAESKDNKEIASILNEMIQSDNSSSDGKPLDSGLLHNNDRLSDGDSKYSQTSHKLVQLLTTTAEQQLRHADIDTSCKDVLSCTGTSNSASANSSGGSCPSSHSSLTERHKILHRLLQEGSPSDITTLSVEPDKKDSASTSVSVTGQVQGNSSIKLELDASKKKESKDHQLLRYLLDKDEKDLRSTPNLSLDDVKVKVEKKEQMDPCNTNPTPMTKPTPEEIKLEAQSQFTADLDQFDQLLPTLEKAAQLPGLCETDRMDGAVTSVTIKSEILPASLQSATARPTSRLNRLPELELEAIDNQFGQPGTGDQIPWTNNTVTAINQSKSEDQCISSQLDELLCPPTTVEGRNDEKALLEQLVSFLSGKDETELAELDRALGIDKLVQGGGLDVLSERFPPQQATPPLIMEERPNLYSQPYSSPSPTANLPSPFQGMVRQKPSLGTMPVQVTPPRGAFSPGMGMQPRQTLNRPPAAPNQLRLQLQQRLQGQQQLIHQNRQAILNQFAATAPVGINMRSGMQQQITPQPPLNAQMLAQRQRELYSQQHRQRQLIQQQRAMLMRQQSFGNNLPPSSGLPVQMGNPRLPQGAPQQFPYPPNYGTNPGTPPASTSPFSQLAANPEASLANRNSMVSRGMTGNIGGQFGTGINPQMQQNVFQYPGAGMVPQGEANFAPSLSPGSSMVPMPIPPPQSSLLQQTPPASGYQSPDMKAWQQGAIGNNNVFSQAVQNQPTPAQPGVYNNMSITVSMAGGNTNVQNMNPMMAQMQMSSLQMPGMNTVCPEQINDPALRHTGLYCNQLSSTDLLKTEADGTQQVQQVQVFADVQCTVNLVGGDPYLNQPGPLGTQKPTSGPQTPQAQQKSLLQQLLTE
Chain of COUP transcription factor 2 (Homo sapiens) (P24468 whole entry, looked up): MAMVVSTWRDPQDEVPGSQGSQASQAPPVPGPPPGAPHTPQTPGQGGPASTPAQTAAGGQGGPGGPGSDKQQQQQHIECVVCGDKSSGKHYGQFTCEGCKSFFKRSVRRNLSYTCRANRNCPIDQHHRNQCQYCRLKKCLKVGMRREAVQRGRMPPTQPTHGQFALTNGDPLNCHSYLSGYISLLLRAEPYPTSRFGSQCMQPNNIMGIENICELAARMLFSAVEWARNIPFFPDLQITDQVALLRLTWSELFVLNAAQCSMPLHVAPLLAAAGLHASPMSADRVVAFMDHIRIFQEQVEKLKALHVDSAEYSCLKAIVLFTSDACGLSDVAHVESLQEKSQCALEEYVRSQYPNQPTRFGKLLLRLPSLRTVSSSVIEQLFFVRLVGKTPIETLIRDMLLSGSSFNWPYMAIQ
Chain of Photoreceptor-specific nuclear receptor (Homo sapiens) (Q9Y5X4 whole entry, looked up): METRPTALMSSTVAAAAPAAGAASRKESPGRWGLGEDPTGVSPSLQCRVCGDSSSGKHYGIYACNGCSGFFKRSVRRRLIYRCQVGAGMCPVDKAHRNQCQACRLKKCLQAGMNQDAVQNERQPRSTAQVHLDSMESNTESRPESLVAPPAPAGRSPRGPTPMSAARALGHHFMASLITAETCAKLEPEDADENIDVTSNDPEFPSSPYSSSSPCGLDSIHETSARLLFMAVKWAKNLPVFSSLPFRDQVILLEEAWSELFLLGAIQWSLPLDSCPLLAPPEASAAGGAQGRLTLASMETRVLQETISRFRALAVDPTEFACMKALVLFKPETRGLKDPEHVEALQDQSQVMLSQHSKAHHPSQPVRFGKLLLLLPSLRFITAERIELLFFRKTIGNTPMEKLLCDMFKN

In the case of `O=C1NC(=O)C2C1C(c1ccc([N+](=O)[O-])cc1)=NN2Cc1ccccc1` (centres undefined), the inhibition in experiment [1] was 25.8% (active); in experiment [2] it was 42.9% (active); in experiment [3] it was 25.8% (active); in experiment [4], 25.6%; in experiment [5], 4.55%; in [6] it was 49.4% (active). Besides, in [7], the inhibition is 51.9% (active).
As to `CCN(CC)c1ccc2oc(=O)c(C)nc2c1`, the inhibition is 4.42% in [1] and 4.01% in [2]. Further, the activation in experiment [8] is 7.05%; in experiment [9], 6.29%; in experiment [10], 3.97%.
As for `COc1ccccc1-c1cc(C(=O)N2CCCCC2)no1`, the activation (% of control) in experiment [11] was 204% (active); in experiment [12], 137% (active); in experiment [13] it was 116% (active).
As for `CCCCCCCCn1c2c(c(=N)c3c1CCC3)CCCC2`, the inhibition in experiment [1] is 23.3%; in [2], 27.8% (active); in [14], 86.6% (active); in [15], 43.9% (active); in experiment [16], 28.9% (active); in experiment [17] it was 115% (active). The inhibition is 23.5% (active) in [18]; 85.1% (active) in experiment [19]; 87.4% (active) in experiment [20]; 66.6% (active) in [21]; 87.6% (active) in experiment [22]; 99.3% (active) in [23]. The inhibition in experiment [24] is 91.4% (active); in experiment [25], 78.1% (active); in experiment [26] it was 110% (active); in [27], 96.5% (active); in [28], 96.8% (active); in [29] it was 32.1% (active). Moreover, the inhibition in experiment [30] was 87.4% (active).
